Among the test systems are SN12C renal; UO-31 renal; TK-10 renal; ACHN renal; CAKI-1 renal; A498 renal; CCRF-CEM leukemia; MOLT-4 leukemia; SR leukemia.
Common to all, as to test: NCI-60 one-dose screen, 48 h (100 = growth as untreated, 0 = no growth, -100 = all killed)
Settings in all cases: 10 µM

This is part of a sample that, as a whole, favours compounds with a hit. Of some 83,000 tested, about 20% had one in any assay.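 Cells were grown in 96-well plates and exposed to the test compound at a single concentration for 48 hours; results are reported as percent growth, with values below 10 considered active.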 Unmarked numbers belong to inactive results. Calls of active or inactive are those of the source.

Regarding `N=C1c2nc3n(c2C(=O)c2nc4n(c21)CCCC4)CCCC3`, the growth was -86.1% (active) in the assay with SN12C renal; 46.9% in the assay with UO-31 renal; 128% with TK-10 renal; 69.4% with ACHN renal; 88.8% in the assay on CAKI-1 renal; 52.1% with A498 renal. The growth with CCRF-CEM leukemia is 92.9%; in the assay with MOLT-4 leukemia, 85.4%; in the assay on SR leukemia, 69.5%.
As to `CCCCCCN1C(=O)C2=C(c3ccc(Cl)cc3)Nc3c(c(C)nn3-c3ccccc3)C2c2ccccc21` (stereo unspecified), the growth in the assay on SN12C renal was 91.2%; in the assay on UO-31 renal it was 79.2%; in the assay with TK-10 renal it was 107%; with ACHN renal it was 97.1%; with CAKI-1 renal it was 74.5%; in the assay on A498 renal, 87.5%. Moreover, the results for the growth in the assay on CCRF-CEM leukemia, with MOLT-4 leukemia and in the assay with SR leukemia were 85.8%, 73.4% and 76.3%, respectively.
Take `Cn1c([N+](=O)[O-])cnc1/C=C1\Oc2ccc(Cl)cc2C1=O`: the growth in the assay with SN12C renal is -10.9% (active); with UO-31 renal, -31.9% (active); with TK-10 renal, -23% (active); in the assay with ACHN renal, -2.7% (active); in the assay with CAKI-1 renal, -22.9% (active); with A498 renal it was 12.3%. Also, the figures for the growth in the assay on CCRF-CEM leukemia, in the assay with MOLT-4 leukemia and with SR leukemia were -11.8% (active), -1.82% (active) and 11.6%, respectively.
With `C#Cc1ccc(-n2c(/C=C/c3ccc(O)cc3)nc3ncccc3c2=O)cc1`, the growth in the assay on SN12C renal is 75.9%; with UO-31 renal, 34.3%; in the assay with TK-10 renal, 93.7%; in the assay on ACHN renal it was 49.8%; with CAKI-1 renal, 55.9%; with A498 renal, -1.24% (active). Besides, the growth with CCRF-CEM leukemia was 85.7%; in the assay on MOLT-4 leukemia, 101%; in the assay with SR leukemia it was 18.1%.
In the case of `CC1=C(N2CCOCC2)C(N2CCOCC2)=C(C)C(=O)C1=O`, the growth in the assay on SN12C renal is 110%; with UO-31 renal, 83.6%; with TK-10 renal, 99%; in the assay with ACHN renal, 101%; in the assay with CAKI-1 renal it was 101%; with A498 renal, 88.6%. The values for the growth in the assay with CCRF-CEM leukemia, with MOLT-4 leukemia and in the assay on SR leukemia were 102%, 92.7% and 97.4%, respectively.
`c1ccc(CNc2ncnc3scc(-c4cccs4)c23)nc1`: the growth is 63% in the assay on SN12C renal; 47.7% in the assay with UO-31 renal; 126% in the assay with TK-10 renal; 54.7% with ACHN renal; 58% in the assay with CAKI-1 renal; 27.6% with A498 renal. In addition, the growth in the assay on CCRF-CEM leukemia is 63.7%; in the assay with MOLT-4 leukemia, 50.5%; in the assay on SR leukemia, 61.5%.
On to `COc1cc(Nc2ncnc(Nc3ccc4c(n3)NC(=O)C(C)(C)O4)n2)cc(OC)c1OC`, for which the growth was 18.9% in the assay on SN12C renal; -6.15% (active) in the assay on UO-31 renal; -36.4% (active) in the assay on TK-10 renal; 14.6% in the assay with ACHN renal; -10.2% (active) with CAKI-1 renal; -75.1% (active) in the assay with A498 renal. In addition, the growth in the assay on CCRF-CEM leukemia is 25.1%; in the assay on MOLT-4 leukemia, 33.9%; with SR leukemia, 9.18% (active).
Regarding `Cc1ccc(N=Nc2c(N)nc(N)[nH]c2=O)cc1C`, the growth with SN12C renal was 105%; with UO-31 renal, 72.5%; in the assay with TK-10 renal, 110%; in the assay with ACHN renal, 106%; in the assay with CAKI-1 renal, 94.4%; in the assay on A498 renal, 103%. Further, the growth with CCRF-CEM leukemia was 95.2%; in the assay on MOLT-4 leukemia it was 93.2%; in the assay with SR leukemia it was 88.3%.
`COC(=O)C1=NNC(=S)N(c2cc(C)[nH]n2)C(=O)C1`: the growth is 96.3% in the assay with SN12C renal; 76.5% with UO-31 renal; 114% in the assay on TK-10 renal; 107% in the assay on ACHN renal; 92.5% in the assay with CAKI-1 renal; 81.8% in the assay on A498 renal. Further, the growth in the assay with CCRF-CEM leukemia is 91.8%; in the assay with MOLT-4 leukemia, 84.1%; with SR leukemia it was 86.3%.
Take `O=C(Nc1cccc(-n2cc(-c3ccncc3)c(-c3ccc(O)c(Cl)c3)n2)c1)c1ccc(N2CCOCC2)c(C(F)(F)F)c1`: the growth is 57.5% in the assay on SN12C renal; 13.1% with UO-31 renal; 73.4% in the assay on TK-10 renal; 29.3% in the assay on ACHN renal; 26.5% with CAKI-1 renal; 71.7% with A498 renal. The growth in the assay on CCRF-CEM leukemia is 20.2%; with MOLT-4 leukemia it was 40.2%; in the assay with SR leukemia, 18%.
Regarding `CCCCCCN1CCN(Cc2ccc(N(CC)CC)cc2)C(=O)C1=O`, the growth in the assay with SN12C renal was 50.8%; with UO-31 renal, 34.8%; in the assay on TK-10 renal it was 25.4%; in the assay with ACHN renal, 52.4%; in the assay on CAKI-1 renal, 41.6%; in the assay with A498 renal it was -4.48% (active). The growth in the assay with CCRF-CEM leukemia was 9.18% (active); with MOLT-4 leukemia, 19.1%; in the assay with SR leukemia it was 3.37% (active).
Regarding `N#CCCN1C/C(=C/c2ccc(Cl)cc2)C(=O)/C(=C/c2ccc(Cl)cc2)C1`, the growth in the assay with SN12C renal is -74.8% (active); in the assay with UO-31 renal, -95.5% (active); with TK-10 renal, -40.9% (active); in the assay on ACHN renal, -70.7% (active); in the assay on CAKI-1 renal, -9.22% (active); with A498 renal, -68.4% (active). Also, the growth in the assay with CCRF-CEM leukemia is -3.01% (active); in the assay on MOLT-4 leukemia it was -11.7% (active); with SR leukemia it was -17.5% (active).
As for `Cn1c(C(N)=O)cc2c1-c1nc(Nc3ccccc3)ncc1CCC2`, the growth in the assay on SN12C renal was 28%; in the assay with UO-31 renal it was 12.5%; with TK-10 renal, 23.7%; in the assay on ACHN renal, 25.6%; in the assay with CAKI-1 renal, 23.5%; with A498 renal, -43.8% (active). The growth was 43.5% in the assay on CCRF-CEM leukemia, 42.3% in the assay on MOLT-4 leukemia and 17.3% in the assay on SR leukemia.
Regarding `Cc1ccc(S(=O)(=O)Oc2ccc3c4c(c(=O)oc3c2)CCCCC4)cc1`, the growth in the assay with SN12C renal was 66.2%; in the assay on UO-31 renal, 64.6%; in the assay with TK-10 renal it was 74.3%; with ACHN renal, 78.7%; in the assay with CAKI-1 renal it was 59.6%; in the assay with A498 renal, 61.8%. In addition, the growth was 43% with CCRF-CEM leukemia, 42.2% with MOLT-4 leukemia and 2.57% (active) in the assay on SR leukemia.
